# Experimental data from PubChem BioAssay AID1159580 (chemical genetic matrix, 2015).
# Among all 5,500 compounds or so, about 2,000 (36%) were called active. Not shown: some 18% with an inconclusive outcome. The list shows a part of the results. Unmarked numbers belong to inactive results. Cut-off read from the data, not from the text of the source: active = normalized growth mostly below about 0.91 (no sharp cut-off); inconclusive = no clear call, values can overlap the other calls; inactive = mostly above about 0.92.
# Experiment: chemical genetic growth profiling, strain panel (AID 1159580);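 note: tested at 20 µM; growth read once vehicle control cultures reached saturation at 30 °C; 1 = growth at the plate median or of vehicle wells; lower values mean less growth of the strain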
# Conditions: S. cerevisiae deletion strains, growth OD
# [1] = locus YAR019C, strain CDC15, stronger effect = lower value
# [2] = locus YBL105C, strain PKC1, stronger effect = lower value
# [3] = locus YBR135W, strain CKS1, stronger effect = lower value
# [4] = locus YBR136W, strain MEC1, stronger effect = lower value
# [5] = locus YBR160W, strain CDC28, stronger effect = lower value
# [6] = locus YDL017W, strain CDC7, stronger effect = lower value
# [7] = locus YDL028C, strain MPS1, stronger effect = lower value
# [8] = locus YDL101C, strain DUN1, stronger effect = lower value
# [9] = locus YDL108W, strain KIN28, stronger effect = lower value
# [10] = locus YDL132W, strain cdc53, stronger effect = lower value
# [11] = locus YDL214C, strain PRR2, stronger effect = lower value
# [12] = locus YDR052C, strain DBF4, stronger effect = lower value
# [13] = locus YDR054C, strain cdc34, stronger effect = lower value
# [14] = locus YDR226W, strain ADK1, stronger effect = lower value
# [15] = locus YDR477W, strain SNF1, stronger effect = lower value
# [16] = locus YER123W, strain YCK3, stronger effect = lower value
# [17] = locus YER133W, strain GLC7, stronger effect = lower value
# [18] = locus YFL009W, strain cdc4, stronger effect = lower value
# [19] = locus YFL029C, strain CAK1, stronger effect = lower value
# [20] = locus YFR003C, strain YPI1, stronger effect = lower value
# [21] = locus YFR019W, strain FAB1, stronger effect = lower value
# [22] = locus YFR028C, strain CDC14, stronger effect = lower value
# [23] = locus YGR040W, strain KSS1, stronger effect = lower value
# [24] = locus YGR052W, strain FMP48, stronger effect = lower value
# [25] = locus YGR092W, strain DBF2, stronger effect = lower value
# [26] = locus YHR030C, strain SLT2, stronger effect = lower value
# [27] = locus YHR079C, strain IRE1, stronger effect = lower value
# [28] = locus YHR082C, strain KSP1, stronger effect = lower value
# [29] = locus YHR205W, strain SCH9, stronger effect = lower value
# [30] = locus YIL147C, strain SLN1, stronger effect = lower value
# [31] = locus YJL095W, strain BCK1, stronger effect = lower value
# [32] = locus YJL128C, strain PBS2, stronger effect = lower value
# [33] = locus YJL157C, strain FAR1, stronger effect = lower value
# [34] = locus YJR016C, strain ILV3, stronger effect = lower value
# [35] = locus YJR066W, strain TOR1 (second series), stronger effect = lower value
# [36] = locus YJR066W, strain TOR1, stronger effect = lower value
# [37] = locus YKL048C, strain ELM1, stronger effect = lower value
# [38] = locus YKL067W, strain YNK1, stronger effect = lower value
# [39] = locus YKL101W, strain HSL1, stronger effect = lower value
# [40] = locus YKL193C, strain SDS22, stronger effect = lower value
# [41] = locus YKL203C, strain TOR2, stronger effect = lower value
# [42] = locus YLR113W, strain HOG1, stronger effect = lower value
# [43] = locus YLR133W, strain CKI1, stronger effect = lower value
# [44] = locus YLR403W, strain SFP1, stronger effect = lower value
# [45] = locus YML070W, strain DAK1, stronger effect = lower value
# [46] = locus YMR001C, strain CDC5, stronger effect = lower value
# [47] = locus YMR205C, strain PFK2 (second series), stronger effect = lower value
# [48] = locus YMR277W, strain FCP1, stronger effect = lower value
# [49] = locus YNL006W, strain LST8, stronger effect = lower value
# [50] = locus YNL020C, strain ARK1, stronger effect = lower value
# [51] = locus YNL161W, strain CBK1, stronger effect = lower value
# [52] = locus YNL183C, strain NPR1, stronger effect = lower value
# [53] = locus YNL207W, strain RIO2, stronger effect = lower value
# [54] = locus YNL222W, strain SSU72, stronger effect = lower value
# [55] = locus YNL307C, strain MCK1 (second series), stronger effect = lower value
# [56] = locus YOL078W, strain AVO1, stronger effect = lower value
# [57] = locus YOL136C, strain PFK27, stronger effect = lower value
# [58] = locus YOR061W, strain CKA2, stronger effect = lower value
# [59] = locus YOR119C, strain RIO1, stronger effect = lower value
# [60] = locus YOR231W, strain MKK1, stronger effect = lower value
# [61] = locus YOR329C, strain SCD5, stronger effect = lower value
# [62] = locus YPL031C, strain PHO85, stronger effect = lower value
# [63] = locus YPL153C, strain RAD53, stronger effect = lower value
# [64] = locus YPL204W, strain HRR25, stronger effect = lower value
# [65] = locus YPL209C, strain IPL1, stronger effect = lower value
# [66] = locus YPL256C, strain CLN2, stronger effect = lower value
# [67] = locus YPR025C, strain CCL1, stronger effect = lower value
# [68] = locus YPR106W, strain ISR1, stronger effect = lower value
# [69] = locus YPR111W, strain DBF20, stronger effect = lower value
# [70] = strain NNK1, stronger effect = lower value
# [71] = strain TSCII, stronger effect = lower value
smiles,measurement,setting,value
COc1ccc(OC)c2nc3c(nc12)C(=O)c1ccccc1-3,normalized growth,[1],0.97
same,normalized growth,[2],0.969
same,normalized growth,[3],0.974
same,normalized growth,[4],0.974
same,normalized growth,[5],0.974
same,normalized growth,[6],0.968
same,normalized growth,[7],0.984
same,normalized growth,[8],0.953
same,normalized growth,[9],0.972
same,normalized growth,[10],0.972
same,normalized growth,[11],0.997
same,normalized growth,[12],0.971
same,normalized growth,[13],0.957
same,normalized growth,[14],0.979
same,normalized growth,[15],0.971
same,normalized growth,[16],0.942
same,normalized growth,[17],0.988
same,normalized growth,[18],0.978
same,normalized growth,[19],0.969
same,normalized growth,[20],0.974
same,normalized growth,[21],0.974
same,normalized growth,[22],0.981
same,normalized growth,[23],0.973
same,normalized growth,[24],1
same,normalized growth,[25],0.837
same,normalized growth,[26],0.914
same,normalized growth,[27],0.863
same,normalized growth,[28],1.05
same,normalized growth,[29],0.965
same,normalized growth,[30],0.979
same,normalized growth,[31],0.91
same,normalized growth,[32],0.956
same,normalized growth,[33],0.958
same,normalized growth,[34],0.977
same,normalized growth,[35],0.947
same,normalized growth,[36],1
same,normalized growth,[37],0.953
same,normalized growth,[38],0.989
same,normalized growth,[39],0.985
same,normalized growth,[40],0.975
same,normalized growth,[41],1
same,normalized growth,[42],0.899
same,normalized growth,[43],0.967
same,normalized growth,[44],0.932
same,normalized growth,[45],0.979
same,normalized growth,[46],0.971
same,normalized growth,[47],0.996
same,normalized growth,[48],0.976
same,normalized growth,[49],0.973
same,normalized growth,[50],0.94
same,normalized growth,[51],0.958
same,normalized growth,[52],0.99
same,normalized growth,[53],0.971
same,normalized growth,[54],0.974
same,normalized growth,[55],0.945
same,normalized growth,[56],0.975
same,normalized growth,[57],0.958
same,normalized growth,[58],0.938
same,normalized growth,[59],1.05
same,normalized growth,[60],0.902
same,normalized growth,[61],0.966
same,normalized growth,[62],0.935
same,normalized growth,[63],0.929
same,normalized growth,[64],0.94
same,normalized growth,[65],0.96
same,normalized growth,[66],0.902
same,normalized growth,[67],0.979
same,normalized growth,[68],0.98
same,normalized growth,[69],0.968
same,normalized growth,[70],0.98
same,normalized growth,[71],0.968
Cc1ccc2nc3c(nc2c1)-c1ccccc1C3=O,normalized growth,[1],0.916
same,normalized growth,[2],0.925
same,normalized growth,[3],0.929
same,normalized growth,[4],0.93
same,normalized growth,[5],0.931
same,normalized growth,[6],0.926
same,normalized growth,[7],0.937
same,normalized growth,[8],0.716 (active)
same,normalized growth,[9],0.938
same,normalized growth,[10],0.932
same,normalized growth,[11],0.247 (active)
same,normalized growth,[12],0.861 (active)
same,normalized growth,[14],0.958
same,normalized growth,[15],0.279 (active)
same,normalized growth,[16],0.217 (active)
same,normalized growth,[17],0.339 (active)
same,normalized growth,[18],0.925
same,normalized growth,[19],0.9
same,normalized growth,[20],0.927
same,normalized growth,[21],0.281 (active)
same,normalized growth,[22],0.922
same,normalized growth,[23],0.3 (active)
same,normalized growth,[24],0.255 (active)
same,normalized growth,[25],0.15 (active)
same,normalized growth,[26],0.208 (active)
same,normalized growth,[27],0.209 (active)
same,normalized growth,[28],0.261 (active)
same,normalized growth,[29],0.391 (active)
same,normalized growth,[30],0.935
same,normalized growth,[31],0.227 (active)
same,normalized growth,[33],0.21 (active)
same,normalized growth,[34],0.935
same,normalized growth,[35],0.259 (active)
same,normalized growth,[36],0.225 (active)
same,normalized growth,[37],0.309 (active)
same,normalized growth,[38],0.235 (active)
same,normalized growth,[39],0.264 (active)
same,normalized growth,[40],0.919
same,normalized growth,[41],0.275 (active)
same,normalized growth,[42],0.288 (active)
same,normalized growth,[43],0.224 (active)
same,normalized growth,[44],0.181 (active)
same,normalized growth,[45],0.243 (active)
same,normalized growth,[46],0.908
same,normalized growth,[47],0.261 (active)
same,normalized growth,[48],0.922
same,normalized growth,[49],0.929
same,normalized growth,[50],0.196 (active)
same,normalized growth,[51],0.903
same,normalized growth,[52],0.259 (active)
same,normalized growth,[53],0.909
same,normalized growth,[54],0.923
same,normalized growth,[55],0.199 (active)
same,normalized growth,[56],0.903
same,normalized growth,[57],0.226 (active)
same,normalized growth,[58],0.205 (active)
same,normalized growth,[59],0.29 (active)
same,normalized growth,[60],0.246 (active)
same,normalized growth,[61],0.92
same,normalized growth,[62],0.278 (active)
same,normalized growth,[63],0.265 (active)
same,normalized growth,[64],0.263 (active)
same,normalized growth,[65],0.92
same,normalized growth,[66],0.277 (active)
same,normalized growth,[67],0.929
same,normalized growth,[69],0.886
same,normalized growth,[70],0.8 (active)
same,normalized growth,[71],0.874 (active)
NNC(=O)c1oc2nc(-c3ccccc3)cc(-c3ccccc3)c2c1N,normalized growth,[1],0.972
same,normalized growth,[2],0.986
same,normalized growth,[3],0.984
same,normalized growth,[4],0.985
same,normalized growth,[5],0.987
same,normalized growth,[6],0.985
same,normalized growth,[7],0.983
same,normalized growth,[8],0.981
same,normalized growth,[9],0.978
same,normalized growth,[10],0.971
same,normalized growth,[11],0.921
same,normalized growth,[12],0.997
same,normalized growth,[13],0.962
same,normalized growth,[14],0.985
same,normalized growth,[15],0.934
same,normalized growth,[16],0.913
same,normalized growth,[17],0.93
same,normalized growth,[18],0.983
same,normalized growth,[19],0.965
same,normalized growth,[20],0.984
same,normalized growth,[21],0.924
same,normalized growth,[22],0.976
same,normalized growth,[23],0.93
same,normalized growth,[24],0.952
same,normalized growth,[25],0.943
same,normalized growth,[26],0.979
same,normalized growth,[27],1.01
same,normalized growth,[28],0.998
same,normalized growth,[29],0.914
same,normalized growth,[30],0.984
same,normalized growth,[31],0.891
same,normalized growth,[32],0.95
same,normalized growth,[33],0.924
same,normalized growth,[34],0.98
same,normalized growth,[35],0.887
same,normalized growth,[36],0.983
same,normalized growth,[37],0.956
same,normalized growth,[38],0.948
same,normalized growth,[39],0.937
same,normalized growth,[40],0.977
same,normalized growth,[41],0.989
same,normalized growth,[42],0.813 (active)
same,normalized growth,[43],0.942
same,normalized growth,[44],0.924
same,normalized growth,[45],0.899
same,normalized growth,[46],0.988
same,normalized growth,[47],0.953
same,normalized growth,[48],0.983
same,normalized growth,[49],0.978
same,normalized growth,[50],0.935
same,normalized growth,[51],0.989
same,normalized growth,[52],0.946
same,normalized growth,[53],0.965
same,normalized growth,[54],0.981
same,normalized growth,[55],0.895
same,normalized growth,[56],0.954
same,normalized growth,[57],0.844
same,normalized growth,[58],0.958
same,normalized growth,[59],0.996
same,normalized growth,[60],0.884
same,normalized growth,[61],0.985
same,normalized growth,[62],0.907
same,normalized growth,[63],0.953
same,normalized growth,[64],0.907
same,normalized growth,[65],0.982
same,normalized growth,[66],0.939
same,normalized growth,[67],0.984
same,normalized growth,[68],0.977
same,normalized growth,[69],0.961
same,normalized growth,[70],0.97
same,normalized growth,[71],0.98
